Rows were chosen to be rich in hits. Some 7.2% of all compounds tested hit in one or more screens of this group.
FMDV antiviral: High Throughput Screening for Foot and Mouth Disease Virus Antivirals | FMDV antiviral cell-based qHTS | Potency, µM (doses to about 57.9 µM), hits mostly inhibitors | 1.2% of 410,000 active | AID 1159524, 2015; calls by dose curve; tested in HEK293T cells; note: read-out not given here; nearly all actives have a fitted effect of over 45% in size
HCV inh: qHTS Assay for Inhibitors of Hepatitis C Virus (HCV); Huh7.5.1 HCVcc-Cre infection, luciferase reporter, 44 h; Potency, µM (highest dose often 41.8 µM), actives largely listed as inhibitors; 3.4% of 340,000 active; AID 651820, 2012
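HCVcc-Cre virus at an moi near 0.5 was added right after compound to cells cultured 4 h from seeding (1,000 cells/well). Luciferase activity was determined 44 h later, 15 min after substrate addition at RT.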
Marburg entry inh: qHTS for inhibitors of binding or entry into cells for Marburg Virus; 1.8% of 300,000 active; Potency, µM (top dose mostly 37.8 µM), usual class: inhibitors; AID 540276, 2011; Marburg virus pseudotyped entry inhibition, cell reporter; calls by dose curve; tested in HEK293 cells
LASV entry inh: qHTS for Inhibitors of binding or entry into cells for Lassa Virus | Lassa virus pseudotype entry inhibition, cell reporter | Potency, µM (doses to about 37.9 µM), actives largely listed as inhibitors | 1.2% of 300,000 active | AID 540256, 2011; calls by dose curve; tested in HEK293 cells; note: nearly all actives have a fitted effect of over 50% in size
RE007 growth inh: qHTS Assay for Inhibitors of the HIV-1 protein Vpr; S. pombe RE007 Vpr strain, BacTiter-Glo ATP luminescence, 24 h; Potency, µM (titrated, usually from 92.2 µM), most hits filed as inhibitors; 0.21% of 360,000 active; active = well fitted falling curve with a large enough effect; inconclusive = small, poorly fitted or top-dose-only effect; inactive = no such curve, though single readings can be large or run the other way; note: nearly all actives have a fitted effect of over 50% in size
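Fission yeast RE007 carrying one integrated HIV-1 vpr copy, seeded at OD 0.01 in PMG+AL medium with 23 nL pinned compound. Grown 24 h at 30 degrees; viability read by BacTiter-Glo luminescence after 5 min.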
Sm TGR block: qHTS Assay for the Inhibitors of Schistosoma Mansoni Peroxiredoxins; AID 485364, 2010; Schistosoma mansoni thioredoxin glutathione reductase (TGR), Q962Y6; Potency, µM (top dose mostly 114 µM), actives largely listed as inhibitors; purified TGR, DTNB reduction, TNB absorbance 405 nm; 3% of 360,000 active; note: nearly all actives have a fitted effect of over 60% in size
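First, TGR (20 nM dispensed) and NADPH were mixed with compound. Second, a 15 min room-temperature incubation followed. Third, further NADPH and then DTNB were added to start the reaction. Finally, TNB absorbance was monitored kinetically.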
Of the large screens only hits and unclear results are named; the others gave an inactive call. Unless noted, calls come from the whole dose curve; as a rule, active = well fitted curve in the direction sought with a large enough effect; inconclusive = small, poorly fitted or top-dose-only effect, or another doubt; inactive = no such curve, though single readings can be large; an effect the other way counts as inactive or inconclusive.

C=CCN1C(=O)N/C(=C/c2ccc(C)o2)C1=O	RE007 growth inh inconclusive, Sm TGR block 32µM
CCC(=O)Nc1ccc(/C=C(\C(C)=O)C(=O)c2ccccc2)cc1	FMDV antiviral 28µM
Cn1c(-c2ccc(Cl)cc2)cnc1NCc1cc2c(cc1[N+](=O)[O-])OCO2	HCV inh inconclusive, Marburg entry inh inconclusive, LASV entry inh inconclusive
Cc1cccc(-c2cnc(C)nc2C2CCCN(C(=O)c3cccc(Cn4cccn4)c3)C2)c1 (centres undefined)	none (no result: HCV inh, Marburg entry inh, LASV entry inh, RE007 growth inh, Sm TGR block)
C[C@]12CC[C@@H]3c4ccc(O)cc4C[C@@H](CCCCCCCCCS(=O)CCCC(F)(F)C(F)(F)F)[C@H]3[C@@H]1CC[C@@H]2O (some centres undefined)	Marburg entry inh inconclusive, LASV entry inh 3.3µM (no result: FMDV antiviral, HCV inh, RE007 growth inh, Sm TGR block)
O=S(=O)(c1cccnc1)N1CCn2cccc2C1c1ccccc1F (centres undefined)	Sm TGR block 32µM
CC1c2cccn2CCN1S(=O)(=O)c1ccccc1 (centres undefined)	Sm TGR block 40µM (no result: Marburg entry inh, LASV entry inh)
COc1ccc(-c2nnc3ccc(SCC(=O)NCc4ccco4)nn23)cc1	Sm TGR block 40µM
CN(C)c1nc2cc(Cl)ccc2cc1CN(Cc1ccc2c(c1)OCO2)C(=O)c1ccoc1	none (no result: HCV inh, Marburg entry inh, LASV entry inh, RE007 growth inh, Sm TGR block)
CCN(CC)Cc1oc(-c2ccccc2)cc1C(=O)O	Marburg entry inh inconclusive, Sm TGR block 50µM
COc1ccc(CNc2ncc(-c3ccc(F)cc3)n2C)cc1OC	none (no result: Marburg entry inh, LASV entry inh)
Cc1ccc(NC(=O)CN2C(=O)N/C(=C/c3cc(C)n(-c4cccc(C(=O)O)c4)c3C)C2=O)cc1	Sm TGR block 20µM
O=P(C(Cl)Cl)(N1CCOCC1)N1CCOCC1	none
O=CC(Br)P(=O)(N1CCOCC1)N1CCOCC1 (centres undefined)	Sm TGR block 45µM (no result: Marburg entry inh, LASV entry inh)
O=C(CSc1ccc2nnc(-c3ccccn3)n2n1)NCc1ccco1	Sm TGR block 40µM (no result: Marburg entry inh, LASV entry inh)
COc1cccc(CNC(=O)c2c(C)oc3ncnc(N4CCOCC4)c23)c1	LASV entry inh inconclusive (no result: HCV inh, Marburg entry inh, RE007 growth inh)
N/C(CS(=O)(=O)c1ccccn1)=N\OC(=O)c1ccccc1Cl	Sm TGR block 40µM
CCCOc1ccc(C2C(=O)N(C3CCCCCC3)CC(=O)N2CCCOCC)cc1OC (centres undefined)	none (no result: HCV inh, Marburg entry inh, RE007 growth inh)
OC(CN1CCN(Cc2ccc3c(c2)OCO3)CC1)c1c[nH]c2ccccc12 (centres undefined)	HCV inh inconclusive, LASV entry inh inconclusive
O=C(CCN1C(=O)C2C3C=CC(C4CC34)C2C1=O)Oc1ccc(Br)cc1 (centres undefined)	Marburg entry inh inconclusive
CCOC(=O)C1CSCCS(=O)(=O)N1Cc1ccc(Br)cc1 (centres undefined)	none (no result: FMDV antiviral, HCV inh, Marburg entry inh, RE007 growth inh, Sm TGR block)
Cc1ccc(Cn2c(CN3CCC(C(=O)NCC(C)c4ccccc4)CC3)cc3ccccc32)cc1 (centres undefined)	none (no result: HCV inh, Marburg entry inh, RE007 growth inh)
Cc1ccc(C)c(SCC(=O)Nc2cccc(S(=O)(=O)NC3=NCCCCC3)c2)c1	HCV inh inconclusive, Marburg entry inh inconclusive
COc1ccc(C2C3=C(CC(C)(C)CC3=O)Oc3ncn(Cc4ccco4)c(=N)c32)cc1 (centres undefined)	FMDV antiviral 28µM, HCV inh inconclusive, Marburg entry inh inconclusive, LASV entry inh inconclusive
CCn1c2ccccc2c2cc(/C=N/NC(=O)c3ccncc3)ccc21	HCV inh inconclusive, Marburg entry inh inconclusive, LASV entry inh 5.6µM
CCCCCCCn1c(=O)c(C(=O)OC)c(N)c2ccccc21	FMDV antiviral 13µM, HCV inh inconclusive, Marburg entry inh inconclusive, LASV entry inh inconclusive
CC(C)(C)c1cc(C(=O)N/N=C/c2cc3c(cc2Br)OCO3)n[nH]1	HCV inh 11µM (no result: Marburg entry inh, LASV entry inh)
O=C(COC(=O)c1ccc(O)cc1)Nc1cccc(S(=O)(=O)NC2=NCCCCC2)c1	none
COc1ccc(Cc2nnc(SCC(=O)NCc3ccco3)o2)cc1	Marburg entry inh inconclusive, Sm TGR block 50µM
CC(=O)n1cc(N(C(=O)CCl)c2ccc(C)cc2)c2ccccc21	FMDV antiviral 14µM, HCV inh 1.6µM, Marburg entry inh 7.1µM, LASV entry inh inconclusive, Sm TGR block 0.71µM
N#Cc1c(NC(=O)c2ccccc2)sc2c1CCCCC2	HCV inh inconclusive, Marburg entry inh inconclusive, LASV entry inh inconclusive
O=C(CCCc1nc(-c2ccccc2)no1)Nc1cc(C(F)(F)F)cc(C(F)(F)F)c1	none (no result: HCV inh, RE007 growth inh)
O=C(N/N=C/c1c[nH]c2ccccc12)c1cc(Br)ccc1O	none (no result: Marburg entry inh, LASV entry inh)
COc1ccc(C(=O)NC(=S)Nc2ccccc2N2CCOCC2)cc1Br	HCV inh 16µM, Marburg entry inh inconclusive, LASV entry inh inconclusive
